# Values without a mark were called inactive.
# Test system: Vero E6 infected with SARS-CoV-2
# Experiment: inhibition of SARS-CoV-2 cytopathic effect; higher = more antiviral protection, active = above 15
# Settings: 48 h
SMILES,inhibition of SARS-CoV-2 cytopathic effect (1 nM) [%],inhibition of SARS-CoV-2 cytopathic effect (8.33 nM) [%],inhibition of SARS-CoV-2 cytopathic effect (100 nM) [%],inhibition of SARS-CoV-2 cytopathic effect (833.33 nM) [%],inhibition of SARS-CoV-2 cytopathic effect (10000 nM)
O=C1C=CC(=O)C2=C1C1c3ccccc3C2c2ccccc21,1.05,0.78,-0.03,2.43,5.57%
C[C@]12CC[C@H](O)CC1=CC[C@@H]1[C@@H]2CC[C@]2(C)C(n3cnc4ccccc43)=CC[C@@H]12 [galeterone],-0.79,0.99,0.05,-5.02,-6.94%
S=C=Nc1ccc(N=C=S)cc1 [bitoscanate],-1.75,0.45,-0.83,0.38,-2.58%
C=C1C[C@@]2(O)O[C@@]3(C[C@H]2C(C)C)[C@@H](C)CC[C@@H]13 [curcumol],-2.21,-1.48,1.91,0.52,-2.49%
COC(=O)C1=CO[C@@H](O[C@@H]2O[C@H](CO)[C@@H](O)[C@H](O)[C@H]2O)[C@@H]2C(CO)=CC[C@H]12 [geniposide],-1.56,-1.45,-10.1,-17,-18.6%
N[C@@H]1CN(c2c(F)cc3c(=O)c(C(=O)O)cn([C@@H]4C[C@@H]4F)c3c2Cl)CC12CC2 [sitafloxacin],-0.69,-3.2,-0.99,-1.2,5.19%
C[C@@H](c1nc(-c2ccc(C#N)cc2)cs1)[C@](O)(Cn1cncn1)c1ccc(F)cc1F [ravuconazole],-0.11,-0.67,-0.09,-0.86,0.29%
CCN(CC)CCOc1ccc2c(c1)C(=O)c1cc(OCCN(CC)CC)ccc1-2 [tilorone],-0.99,0.89,1.34,0.62,24.9% (active)

# Source: the supplement of paper PMC13380429
